From PubChem
In the library only some 3.7% were active in any assay of this set; here they are far more common.
PfHsp90 set2 = inhibits growth of yeast expressing Plasmodium falciparum Hsp90. S. cerevisiae expressing PfHsp90, BacTiter-Glo ATP, 48 h; yeast lacking PDR1 and PDR3 efflux regulators. inhibition, % at 9.4 µM. 0.32% of 310,000 active. AID 504621;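 active = every replicate shows inhibition above about 80%, whatever the replicate mean, limit read from the data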
NALP3 yeast inh = inhibitors of NALP3 inflammasome in yeast. inhibition, % at 10 µM. 0.39% of 330,000 active. Yeast reconstituted NLRP3/ASC/caspase-1, beta-gal luminescence, 24 h. AID 2825;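 active = inhibition of 50% or more; inactive = inhibition below 50%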
tim10-1 inh = tim10-1 yeast growth inhibition; AID 463190; 2.2% of 330,000 active; inhibition, % at 20 µM; S. cerevisiae tim10-1 ts strain growth, BacTiter-Glo, 24 h;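 active = inhibition of at least 40%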;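 also: mutant grown at 25 °C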
tim23-1 inh = growth inhibitors of tim23-1 mutant yeast; S. cerevisiae tim23-1 growth, BacTiter-Glo luminescence, 24 h; inhibition, % at 20 µM; 1.3% of 330,000 active; AID 463212;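 active = growth inhibition of the mutant yeast at or above 50%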;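 also: temperature-sensitive mutant grown at 25 °C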
TIM10 inh = growth inhibitors of TIM10 yeast strain | S. cerevisiae TIM10 strain growth, BacTiter-Glo luminescence, 24 h | inhibition, % at 10 µM | 1.4% of 330,000 active | AID 463195;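 active = inhibition of 40% or more at the single tested concentration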;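 also: wild-type TIM10 isogenic control strain grown at permissive 25 °C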
tim10-1 conf = tim10-1 yeast growth inhibition, confirmed; 56% of 7,400 active; inhibition, % at 20 µM; shares compounds with tim10-1 inh; S. cerevisiae tim10-1 ts strain growth, BacTiter-Glo, 24 h;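 active = inhibition of yeast growth at or above a set limit in either of two repeat tests at 20 µM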;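 also: tim10-1 mutant grown at permissive 25 °C to find synthetic lethal compounds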
A number is an active result; – = inactive; · = no result given.

SMILES | PfHsp90 set2 | NALP3 yeast inh | tim10-1 inh | tim23-1 inh | TIM10 inh | tim10-1 conf
C=CCSc1nc(N(CC)CC)c2sccc2n1 | – | – | 43.6 | – | – | –
O=C(NCCO)c1cccc(Nc2nc(-c3ccccc3)c3cc(Cl)ccc3n2)c1 | – | – | 45 | – | – | –
Cc1nn(Cc2ccc(Cl)c(Cl)c2)c(C)c1NC(=O)c1sc2ccccc2c1Cl | – | – | 41 | – | – | 41
Brc1ccc(N=Nc2ccc3ccccc3n2)cc1 | – | – | 40 | – | – | –
O=C(NCCc1ccc(Cl)cc1)c1ccc(S(=O)(=O)N2CCCC2)cc1 | – | – | 48 | – | – | 45
Cc1onc(-c2ccccc2)c1NC(=O)N(CCC#N)Cc1cccs1 | – | – | – | – | – | ·
O=S(=O)(c1ccccc1)N1CCC(=NO)CC1 | – | – | – | – | – | ·
COC(=O)c1cccc(NC(=S)Nc2ccccc2Cl)c1 | – | – | – | – | – | ·
Nc1ccc(-c2cc(-c3cccc(N)c3)nc(-c3ccccc3)n2)cc1 | – | – | – | – | – | ·
CCC1CCCCN1CCCNC(=O)c1ccc2c(=O)n(CCOC)c(=O)[nH]c2c1 (stereo not given) | – | – | – | – | – | ·
O=C(Cc1ccc(Cl)cc1)Nc1ncc([N+](=O)[O-])s1 | – | · | · | · | · | ·
COc1cccc(CNC(=O)C2CCCN(C(=O)c3ccc(Cl)cc3)C2)c1 (stereo not given) | – | – | – | – | – | ·
O=C(Nc1cccc2cccnc12)c1ccc2c(c1)OCCO2 | – | – | 41 | – | – | –
COc1ccc(C(=O)NCc2ccncc2)cc1S(=O)(=O)NCc1ccc(Cl)cc1 | – | – | – | – | – | ·
Cc1ccc(-c2nc3cnccn3c2Nc2c(C)cccc2C)o1 | – | – | 60 | – | – | 55
Cc1ccc2c(c1)C(O)(CC(=O)/C=C/C=C/c1ccccc1)C(=O)N2 (stereo not given) | – | – | 40 | – | – | 28
O=C(NCCc1ccccc1)c1cccs1 | – | – | – | – | – | ·
O=C(/C=C/c1ccco1)Nc1ccc2c(c1)OCCO2 | – | – | – | – | – | ·
Oc1ccc(Br)cc1/C=N/n1cnc2ccccc21 | – | – | 42 | – | – | –
CCOC(=O)CC(=O)CSc1nc2c(C)c(C)ccc2cc1C | · | – | – | – | – | ·
COc1ccc(NC(=O)c2cc(S(=O)(=O)N3CCCCC3)ccc2OC)cc1 | – | – | – | – | – | ·
Cc1[nH]c(C)c(S(=O)(=O)Nc2cccc(Cl)c2C)c1C(=O)N1CCCC1 | – | – | – | – | – | ·
COc1ccc(C(=O)OCC(=O)NC2CC2)cc1S(=O)(=O)N(C)Cc1ccccc1 | · | – | – | – | – | ·
Nc1ccccc1-c1nnc(-c2ccc(-c3ccccc3)cc2)o1 | · | – | 46.8 | – | – | –
CCCCn1c(-c2csc3c2CCC(C)C3)n[nH]c1=S (stereo not given) | – | – | 51 | – | – | –
SMILES | PfHsp90 set2 | NALP3 yeast inh | tim10-1 inh | tim23-1 inh | TIM10 inh | tim10-1 conf
CCN(CC(=O)NCc1ccncc1)S(=O)(=O)c1ccccc1 | – | – | – | – | – | ·
COc1ccc(CNC(=O)C2CCN(S(=O)(=O)c3ccc4c(c3)CC(C)N4C(=O)C3CC3)CC2)cc1 (stereo not given) | – | – | – | – | – | 31
CCCn1c(CC)nc([N+](=O)[O-])c1S(=O)(=O)c1ccccc1 | – | – | 54 | – | – | 43
O=S(=O)(Cc1ccccc1)NCc1cccnc1 | – | – | – | – | – | ·
CCn1c(CC(=O)Nc2ccccc2)nnc1SCC(=O)Nc1nncs1 | – | – | – | – | – | ·
CCOc1ccccc1N1CCN(C(=O)Nc2cccc(Cl)c2)CC1 | · | – | 44 | – | – | –
Cc1c2c(nc3ccccc13)CCC(C(C)(C)C)C2 (stereo not given) | – | – | 42 | – | – | –
COc1ccc(OC)c(CNC(=O)c2nn(C)c3c2CS(=O)(=O)c2ccccc2-3)c1 | – | – | – | – | – | ·
Cc1ccc(C(=O)Nc2nc3ccc(S(C)(=O)=O)cc3s2)o1 | · | – | 44 | – | – | 38
Cc1ccc(OCC(=O)NNC(=S)NC(=O)C2CCCCC2)c(C)c1 | – | – | 47.1 | – | – | –
CN1C(=O)C(c2nnc(Nc3cccc4ccccc34)s2)C2CC1(C)Oc1ccccc12 (stereo not given) | – | · | · | · | · | ·
COc1ccc(NC(=O)C2CCCN(S(=O)(=O)c3ccc(Cl)cc3)C2)cc1OC (stereo not given) | – | – | – | – | – | ·
Cc1cc(C)cc(C(=O)OCC(=O)N2CCCCCC2)c1 | – | – | – | – | – | ·
COc1ccc(NC(=O)/C(C#N)=C/c2c(C)nn(-c3ccc(F)cc3)c2Cl)cc1Cl | – | – | – | – | – | ·
O=C(NCCN1C(=O)S/C(=C\c2ccccc2F)C1=O)C1CCCN1C(=O)c1cccs1 (stereo not given) | – | – | – | – | – | ·
O=C1C(Cl)=C(Nc2ccccc2)C(=O)c2ccccc21 | – | · | · | · | · | ·
CCc1nnc(N/N=C/c2ccc(N3CCC(C)CC3)c([N+](=O)[O-])c2)n1N | – | – | 47.6 | – | – | 42.0
O=C(Nc1cccc(C(F)(F)F)c1)C1CCCN(c2ncccn2)C1 (stereo not given) | · | – | 42 | – | – | 36
COc1ccccc1C(=O)Nc1nnc(S(=O)(=O)N2CCCCCC2)s1 | – | – | – | – | – | ·
CCCCCN(C(=O)CCC(=O)OCC(=O)N1CCCCC1CC)c1c(N)n(CCCC)c(=O)[nH]c1=O (stereo not given) | – | · | · | · | · | ·
O=C(N/N=C/c1ccc([N+](=O)[O-])o1)c1cc(-c2ccc(-c3ccccc3)cc2)nc2ccccc12 | – | – | 56 | – | – | 42
Cc1cccc2c(N=O)c(O)n(CCc3ccccc3)c12 | – | – | 41 | – | – | –
O=[N+]([O-])c1ccc(N2CCc3ccccc3C2)cc1 | – | – | 55 | – | – | 43
OC(COCC(F)(F)C(F)(F)C(F)(F)C(F)F)Cn1c2ccc(Cl)cc2c2cc(Cl)ccc21 (stereo not given) | – | – | 41 | – | – | 36
CC(=O)N1CCC(=O)Nc2ccc([N+](=O)[O-])cc21 | – | – | – | – | – | ·
CC(=O)Nc1ccc2c(c1)nc1n2CCOC1 | – | – | – | – | – | ·
O=C(N/N=C/c1ccc([N+](=O)[O-])o1)c1cn(-c2ccccc2)nc1-c1ccccc1 | – | – | 54 | – | – | –
N=C(N1CCCc2ccccc21)N1CCCc2ccccc21 | – | · | · | · | · | ·
CCCC(C(=O)Nc1ccc(S(=O)(=O)Nc2nccs2)cc1)c1ccccc1 (stereo not given) | · | – | – | – | – | ·
